Hit rate of the full screen: of about 2,100 compounds, about 940 (45%) were called active. Roughly 48% stayed inconclusive and do not appear here. So high a share suggests a set chosen from earlier hits. Some of the results follow. A number with no mark means an inactive call. The call rests on the fitted dose curve; in most records, active means well fitted inhibition curve with a large enough effect; inconclusive means small, poorly fitted or top-dose-only effect; inactive means no such curve, though single readings can be large or run the other way.
Potency means the concentration at half of the fitted maximal effect.

The experiment in a line: Confirmatory qHTS for Inhibitors of ATXN expression. Further: nearly all actives have a fitted effect of over 65% in size.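 On activity change, negative = inhibition: 0% = DMSO vehicle wells and -100% = medium-only wells without cells.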 The conditions noted are these: ATXN2-luciferase reporter cells, luminescence, 24 h; series mostly up to 11.5 µM; activity change, negative = inhibition: at the top concentration. The procedure, abridged: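 A titration, incubated 24 h with reporter cells expressing ATXN2-luciferase. Luminescence (SteadyGlo) gives ATXN2 expression, multiplexed GF-AFC fluorescence gives viability; normalised to DMSO and medium-only wells.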
In general terms: In qHTS, concentration-response curves come from the screen itself.
As for `O=C1N/C(=N/N=C/c2ccccc2O)SC1Cc1ccc(F)cc1` (stereo not given), the Potency was 15.8 µM (active).
Consider `Cc1ccc2[nH]c(O)c(N=NC(=O)C3CC3c3ccccc3)c2c1Br` (stereo not given), for which the “activity change, negative = inhibition” value is -23.6%.
Turning to `Cc1n(Cc2ccccc2)c2ccccc2[n+]1Cc1ccccc1`, the “activity change, negative = inhibition” value was -27.8%.
As for `Cc1cccc2sc(NNC(=O)c3ccc(S(=O)(=O)N4CC(C)CC(C)C4)cc3)nc12` (stereo not given), the Potency was 2 µM (active).
Take `Cc1ccc(S(=O)(=O)c2c(N)n(CC3CCOC3)c3nc4ccccc4nc23)cc1` (stereo not given): the “activity change, negative = inhibition” value was -14.3%.
As to `O=C(Nc1ccc2c(c1)CCC2)C1CCN(c2c3c(nc4ncnn24)CCC3)CC1`, the Potency was 7.94 µM (active).
As to `CC(C)[C@@H]1CC[C@@H](C)C[C@H]1OC(=O)C[n+]1cc(-c2ccc(Cl)cc2)n2c1CCCCC2`, the Potency is 15.8 µM (active).
For `COC1C=CC=C(C)C(=O)NC2=CC(=O)C(N)=C(CC(C)CC(OC)C(O)C(C)C=C(C)C1OC(N)=O)C2=O` (stereo not given), the Potency was 0.282 µM (active).
In the case of `Cc1cc(Oc2ccc(Cl)cc2)nc(-c2ccccn2)n1`, the “activity change, negative = inhibition” value is -20.3% [at 57.5 µM].
For the compound `CC(C)n1c(NCc2cc(Cl)ccc2O)nc2ccccc21`, the “activity change, negative = inhibition” value was -14.6%.
`Cn1c(CCN2CCN(c3ccccn3)CC2)nc2cc(NC(=O)COc3ccc(Cl)cc3)ccc21`: the Potency was 11.2 µM (active).
In the case of `Cn1c(CCc2nc3ccccc3[nH]2)nnc1SCC#N`, the “activity change, negative = inhibition” value was -2.57% [at 57.5 µM].
`NNC(=O)/C(=N/Nc1ccccc1)S(=O)(=O)c1ccc(Cl)cc1`: the Potency is 4.47 µM (active).
Take `NC(=O)c1cc([N+](=O)[O-])ccc1NCc1ccc(N)cc1`: the Potency is 4.47 µM (active).
`CCOC(=O)c1c(NC(=O)COC(=O)c2ccccc2NC)sc(C(=O)N(C)C)c1C`: the “activity change, negative = inhibition” value was -24%.
`CCCCCCn1c2c(c(=N)c3c1CCC3)CCC2`: the Potency is 3.98 µM (active).
In the case of `CCn1c(/C=C/c2ccc([N+](=O)[O-])o2)nc2ccccc2c1=O`, the Potency was 7.08 µM (active).
With `CCn1c2ccccc2c2cc(/C=N/n3cnnc3)ccc21`, the Potency is 1.58 µM (active).
For `CCc1sc(C(=O)Nc2nc(-c3ccccn3)cs2)cc1C`, the Potency is 8.91 µM (active).
As to `CC(C)(CC(=O)N1CCN(c2ccc(Cl)cc2)CC1)CC1=NS(=O)(=O)c2ccccc2N1`, the Potency is 2.51 µM (active).
Consider `COc1ccc(S(=O)(=O)N(C)C)cc1NC(=O)C1CCN(c2ncnc3sc(C)c(C)c23)CC1`, for which the Potency is 22.4 µM (active).
`COc1cc(OC)cc(-c2cc3nc(C)c(CCC(=O)NCc4ccccc4)c(C)n3n2)c1`: the Potency was 4.47 µM (active).
As to `CN1CCN(C(c2ccc(C(F)(F)F)cc2)c2ccc3cccnc3c2O)CC1` (stereo not given), the Potency is 7.94 µM (active).
As to `C=CCc1cccc(/C=N/NC(=O)CCC(=O)Nc2ccc(F)cc2)c1O`, the Potency is 3.55 µM (active).
As for `CC(C)(C)c1cc(C(=O)N/N=C/c2ccc([N+](=O)[O-])s2)n[nH]1`, the Potency was 5.01 µM (active).
On to `Cn1c(SCC(=O)N/N=C/c2ccc([N+](=O)[O-])s2)nnc1-c1ccc(Cl)cc1`, for which the Potency is 10 µM (active).
On to `Cc1nc2c(OCc3cc(Cl)cc(Cl)c3)cccn2c1N(C)C(=O)CCC1CCCC1`, for which the Potency was 22.4 µM (active).
The same measure, in the same setting: the result for `CCCc1cc(=O)n2[nH]cc(-c3ccc(Cl)cc3)c2n1` reads 2.82 µM (active); that for `Cc1cc(C)cc(NC(=O)CSc2nc3[nH]ncc3c(=O)[nH]2)c1`, 2.51 µM (active); that for `O=C(CCCN1C(=O)/C(=C/c2ccccc2Cl)SC1=S)NNC(=O)c1ccc(Cl)cc1Cl`, 1.58 µM (active).
Still for that read-out and setting: as for `Cc1ccc2ccc3cccnc3c2n1`, the figure is 4.47 µM (active).
Turning to `O=C(NN=Cc1c(O)ccc2ccccc12)c1ccc2c(c1)OCO2`, the Potency was 2 µM (active).
`CSCc1nnc(NC(=O)c2ccc(S(=O)(=O)N3CCCCC3C)cc2)o1` (stereo not given): the Potency is 20 µM (active).
Still for that read-out and setting: the result for `COc1ccc(/C=C/C(O)=C2/C(=O)N(C)C3(C)CC2c2ccccc2O3)cc1` (stereo not given) reads 20 µM (active); that for `O=C(N/N=C/c1cc(Cl)ccc1O)c1ccncc1`, 3.16 µM (active).
For the compound `COc1cc(/C=C/CN2CCC(C(=O)NC(c3ccc(F)cc3)c3ccc4ccccc4n3)CC2)ccc1OC(C)=O` (stereo not given), the Potency was 17.8 µM (active).
In the case of `CC(=O)Nc1sc2c(c1-c1nc3ccccc3s1)CN(C(C)C)CC2`, the Potency was 10 µM (active).
In the case of `CCOC(=O)c1c(NC(=O)C(Sc2ccccc2)c2ccccc2)sc(C(=O)N(C)C)c1C` (stereo not given), the Potency is 25.1 µM (active).
As to `Cc1cc(C)c2c(N)c3cccc(C)c3nc2n1`, the Potency was 10 µM (active).
Still for that read-out and setting: as for `C/C(=N\NC(=O)C(C)n1nc(C)c([N+](=O)[O-])c1C)c1ccccc1O` (stereo not given), the figure is 3.16 µM (active).
Turning to `CCN(CC)CCNC(=O)c1ccc(NC(=O)Cc2cccc3ccccc23)cc1`, the Potency was 3.98 µM (active).
For `CC[n+]1ccccc1/C=C1\Sc2ccc(C)cc2N1C`, the Potency is 8.91 µM (active).
Take `CC[C@]12c3[nH]c4ccc(Cl)cc4c3CCN1C(=O)[C@@H](CC(=O)NCC13CC4CC(CC(C4)C1)C3)C[C@@H]2C(=O)N1CCN(C(=O)c2ccco2)CC1`: the Potency was 3.55 µM (active).
Take `Cc1ccc2nc(SCc3ccc([N+](=O)[O-])cc3)[nH]c2c1`: the “activity change, negative = inhibition” value was -6.34%.
Regarding `COc1cc(C)c(C(=O)CC(=O)c2c(C)cc(OC)cc2C)c(C)c1`, the “activity change, negative = inhibition” value is -2.99%.
As for `CCOc1cc(CNCCO)cc(Br)c1OCc1ccccc1`, the Potency is 12.6 µM (active).
Turning to `COc1ccc(-c2csc(NC(=O)c3ccccc3NS(=O)(=O)c3ccc(F)c(F)c3)n2)cc1`, the Potency was 1.78 µM (active).
As to `CC(=O)N(C1=C(Cl)C(=O)c2ccccc2C1=O)C1CCCCC1`, the Potency is 8.91 µM (active).
`CCCCC(=O)NC(c1ccco1)c1cc(Cl)c2cccnc2c1O` (stereo not given): the Potency is 3.55 µM (active).
Same read-out and setting: the result for `O=C(CN1CCOCC1)N/N=C/c1c(O)ccc2ccccc12` reads 7.08 µM (active).
`Cc1cc(O)c(C(C)C)cc1N=Cc1ccccc1[N+](=O)[O-]`: the “activity change, negative = inhibition” value is -14.8% [at 57.5 µM].
Turning to `Cc1ccc(/C=C2/SC(=S)N(CCCC(=O)Nc3cc([N+](=O)[O-])ccc3O)C2=O)cc1`, the Potency was 31.6 µM (active).
In the case of `CCN(CC)c1nc(-c2ccccn2)nc(-c2ccccc2)c1C#N`, the Potency was 7.08 µM (active).
Still for that read-out and setting: as for `CC1=C(CC[C@@H](C)CO)OC2CC3C4CCC5CC(O)CCC5(C)C4CC(=O)C3(C)C12` (stereo not given in full), the figure is 3.16 µM (active); as for `O=C(Nc1cccc2c1CCCC2)c1cc([N+](=O)[O-])ccc1Cl`, 15.8 µM (active).
For `Cc1nn(-c2ccccc2)c2nc(-c3cccs3)cc(C(=O)NN)c12`, the Potency is 14.1 µM (active).
`COc1cc(C(=O)O/N=C(\N)Cc2ccc([N+](=O)[O-])cc2)cc(OC)c1OC`: the Potency is 2.82 µM (active).
Consider `COc1ccccc1C(=O)Nc1nc(-c2ccc(S(=O)(=O)N3CCOCC3)cc2)cs1`, for which the Potency was 3.98 µM (active).
In the case of `C(=NN1CCCCCC1)c1ccc2ccccc2n1`, the “activity change, negative = inhibition” value is -96.8% [at 57.5 µM].
As for `O=C(NCC1CCCO1)c1cccc(Oc2ccc([N+](=O)[O-])cc2Cl)c1` (stereo not given), the “activity change, negative = inhibition” value is -23.8%.
As for `COc1ccccc1-c1cc2nc(-c3ccccc3)cc(N3CCN(C(=O)c4ccco4)CC3)n2n1`, the Potency is 12.6 µM (active).
Regarding `CCc1cc(-c2[nH]ncc2-c2ccc(OC)cc2)c(O)cc1O`, the Potency is 3.98 µM (active).
On to `COc1cc(C=CC(=O)c2cc(OC)c(OC)c(OC)c2)cc(OC)c1OC`, for which the Potency is 8.91 µM (active).
As for `O=S(=O)(c1ccccc1)N1CCN(c2ccnc3cc(Cl)ccc23)CC1`, the Potency is 25.1 µM (active).
For `Cc1cnc(C(=O)NNC(=O)c2ccc(Br)cc2)cn1`, the Potency is 25.1 µM (active).
Regarding `CN(CC(=O)Nc1ccc(Cl)c(C(F)(F)F)c1)C(=O)c1cccnc1Sc1ccccc1`, the “activity change, negative = inhibition” value is -17.8% [at 57.5 µM].
On to `Cc1ccnc(NC(=O)C2CCN(S(=O)(=O)c3c(C)c(C)cc(C)c3C)CC2)c1`, for which the Potency was 2.24 µM (active).
For the compound `COc1ccc(Nc2nc(N3CCCC3)c3ccccc3n2)cc1`, the Potency was 15.8 µM (active).
Take `Cc1noc2ncnc(N3CCN(c4cccc(Cl)c4)CC3)c12`: the Potency was 11.2 µM (active).
On the same count and under the same terms, the result for `Cn1nnnc1Sc1ncnc2scc(Br)c12` reads 28.2 µM (active).
Consider `Cc1c(Cl)cccc1NC(=O)N1CCCN(c2nc(-c3ccccc3)ns2)CC1`, for which the Potency is 10 µM (active).
For the compound `Cc1nc(N/N=C/c2ccc(O)cc2O)cc(N2CCOCC2)n1`, the Potency is 11.2 µM (active).
Turning to `CC(=O)Oc1ccc(N(C(C)=O)S(=O)(=O)c2ccc(C)cc2C)c2ccccc12`, the Potency is 31.6 µM (active).
For `Cc1ccccc1C(=O)/C(C#N)=N/Nc1c(C)n(C)n(-c2ccccc2)c1=O`, the Potency was 3.55 µM (active).
As to `Cc1occc1C(=O)N/N=C/c1c(O)ccc2ccccc12`, the Potency is 1.78 µM (active).
With `O=[N+]([O-])c1ccc(O)c(/C=N/Nc2ncnc3c2cnn3-c2ccccc2)c1`, the Potency was 1.26 µM (active).
Take `CCOC(=O)C(C(C)=O)c1c(Br)c(O)c(O)c2c(C(=O)c3ccc(C)cc3)coc12` (stereo not given): the Potency is 5.62 µM (active).
Turning to `Cc1ccc(C(=O)NC(C)CCc2ccccc2)cc1S(=O)(=O)N1CCOCC1` (stereo not given), the Potency was 15.8 µM (active).
Take `O=C(c1ccoc1)N1CCN(c2cc(-c3ccco3)nc3cc(-c4ccccc4)nn23)CC1`: the Potency is 25.1 µM (active).
On to `Cc1ccc(OCC(=O)N2CCN(c3nnc(-c4ccc(C)cc4)c4ccccc34)CC2)cc1`, for which the Potency was 3.16 µM (active).
Regarding `O=S(=O)([N-]c1nc2ccccc2nc1-[n+]1ccc(Cc2ccccc2)cc1)c1ccc(Br)s1`, the Potency was 8.91 µM (active).
`COc1ccccc1/C=C\C(=O)NCC(=O)N/N=C/c1cccc(OC)c1O`: the Potency is 12.6 µM (active).
Take `CCc1nc2c(OCCOc3ccc(F)cc3)cccn2c1N(C)C(=O)c1ccco1`: the “activity change, negative = inhibition” value was -22.2% [at 57.5 µM].
As to `CN1C(=O)/C(=C\c2ccccc2F)Sc2ccc(C(=O)NC3CCN(Cc4ccccc4)CC3)cc21`, the Potency is 3.16 µM (active).
Regarding `COc1cc(C(=O)OC(C)C(=O)N2CCc3ccccc3C2)ccc1OCC(=O)N1CCOCC1` (stereo not given), the “activity change, negative = inhibition” value is 4.56%.
As to `Cc1cc(C)n(CCC(=O)N/N=C/c2ccc(O)cc2O)n1`, the Potency is 3.16 µM (active).
The same measure, in the same setting: the result for `Cn1c(/C=C/c2cccc([N+](=O)[O-])c2)c([N+](=O)[O-])c(=O)n(C)c1=O` reads 25.1 µM (active).
Take `CCn1c2ccccc2c2cc(NC(=O)COC(=O)Cc3cn4ccsc4n3)ccc21`: the Potency is 1.26 µM (active).
Take `COc1ccc(-c2nnc(NC(=O)c3ccc(S(=O)(=O)N4COCC4(C)C)cc3)o2)cc1`: the Potency was 2.51 µM (active).
On to `Cc1[nH]c(-c2ccc(F)cc2)cc1C(=O)N1CCN(c2ccc(Cl)cc2)CC1`, for which the Potency is 25.1 µM (active).

These data come from PubChem BioAssay AID1745848 (National Center for Advancing Translational Sciences (NCATS), 2022).
